This passage reports outcome and AC50 results from PubChem BioAssay (EPA / NIEHS).

Inconclusive results are not listed. A structure can be active in one record and inactive in another. The source made the active and inactive calls. The calls were made as follows, unless noted: active = hit-call score of the fitted dose curve at least 0.9, where 1 is the maximum; inconclusive = response in the unintended direction; inactive = score below 0.9.

Experiment [1] has as its target human Peroxisome Proliferator-activated Receptor delta (PPARd), PPARD (gene 5467) (UniProt Q03181). In words: ATG_PPARd_TRANS: Attagene TRANS-FACTORIAL HepG2 Assay for human Peroxisome Proliferator-activated Receptor delta (PPARd) (AID 2283002). In short, it runs like this:
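HepG2 cells transiently transfected with GAL4-UAS multiplexed reporter units driven by exogenous chimeric NR-GAL4 proteins; 24 h compound exposure. Reporter mRNA measured by RT-PCR, 6-FAM primer extension, HpaI digestion and capillary electrophoresis; gain of signal fitted relative to DMSO.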

Read-out in experiment [2]: Intercellular Adhesion Molecule 1 (ICAM1), ICAM1 (gene 3383)
Briefly: BSK_3C_ICAM1: BioMAP Diversity Plus: 3C Assay for Intercellular Adhesion Molecule 1 (ICAM1) Biomarker Activity (AID 2283003; active = hit-call score of the fitted dose curve at least 0.9, where 1 is the maximum; inactive = score below 0.9). To be noted: primary human endothelial cells (HUVEC); actives raise or lower the signal. A digest of the protocol: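 Using DMSO as baseline, bidirectional curve fitting was applied to ICAM-1 ELISA signals from HUVEC in the 3C system, measured 24 h after compound addition.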

In experiment [3] the target is human Retinoic Acid Receptor beta (RARb), RARB (gene 5915) (UniProt P10826). In words: ATG_RARb_TRANS: Attagene TRANS-FACTORIAL HepG2 Assay for human Retinoic Acid Receptor beta (AID 2283004). In short, it runs like this:
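Readout is reporter mRNA induction: RNA reverse-transcribed, PCR-amplified, FAM-labelled, HpaI-cut and resolved by capillary electrophoresis. Transiently transfected HepG2 cells carrying exogenous NR–Gal4 chimeras were dosed for 24 h; activity fitted upward relative to DMSO.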

Experiment [4] can be described thus: BSK_3C_Proliferation: Cell Proliferation Assessment in the BioMAP Diversity Plus: 3C Assay (AID 2283006; active = hit-call score of the fitted dose curve at least 0.9, where 1 is the maximum; inactive = score below 0.9;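 as to AC50: potency may reflect either rise or fall in cell number versus DMSO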). To be noted: primary human endothelial cells (HUVEC). In short, it runs like this:
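Measured here: sulforhodamine B (0.1%) staining of TCA-fixed sub-confluent umbilical vein endothelial cultures 48 h post-dosing, absorbance 560 nm. DMSO served as negative control and baseline; both signal gain and loss were modelled.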

For experiment [5], the target named is human Retinoid X Receptor beta (RXRb), RXRB (gene 6257) (UniProt P28702). In words: ATG_RXRb_TRANS: Attagene TRANS-FACTORIAL HepG2 Assay for human Retinoid X Receptor beta (RXRb) (AID 2283013). In short, it runs like this:
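After a 24 h incubation with test chemical, transfected HepG2 cells carrying NR-Gal4 fusions and GAL4-UAS reporter transcription units yield RNA whose reporter cDNA is FAM-labelled, HpaI-cut and sized by capillary electrophoresis; increases over DMSO are scored.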

Read-out in experiment [6]: E-selectin (Homo sapiens) (UniProt P16581)
Briefly: BSK_3C_Eselectin: BioMAP Diversity Plus: 3C Assay for Eselectin Biomarker Activity (AID 2283015; active = hit-call score of the fitted dose curve at least 0.9, where 1 is the maximum; inactive = score below 0.9;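 as to outcome: cell surface E-selectin protein quantified by ELISA 24 h after dosing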). The settings on record: primary human endothelial cells (HUVEC); actives raise or lower the signal. A digest of the protocol:
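HUVEC, 3C stimulation; compound exposure 24 h; E-selectin by ELISA; gain- or loss-of-signal fitted bidirectionally vs DMSO baseline.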

Read-out in experiment [7]: Monocyte Chemoattractant Protein-1 (MCP1), CCL2 (gene 6347)
Briefly: BSK_3C_MCP1: BioMAP Diversity Plus: 3C Assay for Monocyte Chemoattractant Protein-1 (MCP1) Biomarker Activity (AID 2283017; active = hit-call score of the fitted dose curve at least 0.9, where 1 is the maximum; inactive = score below 0.9). The settings on record: primary human endothelial cells (HUVEC); actives raise or lower the signal. In short, it runs like this:
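HUVEC, 3C system; 24 h chemical exposure; MCP-1 by ELISA; bidirectional curve fit vs DMSO baseline.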

Read-out in experiment [8]: Monocyte Chemoattractant Protein-1 (MCP1), CCL2 (gene 6347)
Briefly: BSK_4H_MCP1: BioMAP Diversity Plus: 4H Assay for Monocyte Chemoattractant Protein-1 (MCP1) Biomarker Activity (AID 2283018; active = hit-call score of the fitted dose curve at least 0.9, where 1 is the maximum; inactive = score below 0.9). To be noted: primary human endothelial cells (HUVEC); actives raise or lower the signal. In short, it runs like this:
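Primary human umbilical vein endothelium is exposed to chemical for 24 h before MCP-1 is assayed by ELISA. Concentration-response fitted bidirectionally relative to DMSO.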

Read-out in experiment [9]: Human Leukocyte Antigen - DR isotype (HLADR), HLA-DRA (gene 3122)
Briefly: BSK_3C_HLADR: BioMAP Diversity Plus: 3C Assay for Human Leukocyte Antigen - DR isotype (HLADR) Biomarker Activity (AID 2283019; active = hit-call score of the fitted dose curve at least 0.9, where 1 is the maximum; inactive = score below 0.9;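 as to outcome: ELISA of cell-surface HLA-DR on HUVEC 24 h after dosing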). To be noted: primary human endothelial cells (HUVEC); actives raise or lower the signal. A digest of the protocol:
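HUVEC, 3C stimulation, 24 h post-dose; HLA-DR by ELISA; bidirectional curve fit vs DMSO baseline; gain or loss of signal scored.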

Read-out in experiment [10]: Interleukin-8 (IL8), CXCL8 (gene 3576)
In words: BSK_3C_IL8: BioMAP Diversity Plus: 3C Assay for Interleukin-8 (IL8) Biomarker Activity (AID 2283020; active = hit-call score of the fitted dose curve at least 0.9, where 1 is the maximum; inactive = score below 0.9). To be noted: primary human endothelial cells (HUVEC); actives raise or lower the signal. A digest of the protocol:
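Using DMSO-treated wells as the baseline, bidirectional curve fitting was applied to ELISA-measured IL-8 from human umbilical vein endothelial cultures sampled 24 h after compound addition.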

Read-out in experiment [11]: Monokine induced gamma interferon (MIG), CXCL9 (gene 4283)
In words: BSK_3C_MIG: BioMAP Diversity Plus: 3C Assay for Monokine induced gamma interferon (MIG) Biomarker Activity (AID 2283021; active = hit-call score of the fitted dose curve at least 0.9, where 1 is the maximum; inactive = score below 0.9). The settings on record: primary human endothelial cells (HUVEC); actives raise or lower the signal. A digest of the protocol:
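ELISA-measured MIG in dosed HUVEC 3C cultures at 24 h, analysed by bidirectional fitting with DMSO defining baseline activity.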

In experiment [12] the target is Peroxisome proliferator-activated receptor gamma (Homo sapiens) (UniProt P37231). Briefly: ATG_PPARg_TRANS: Attagene TRANS-FACTORIAL HepG2 Assay for human Peroxisome Proliferator-activated Receptor-gamma (PPARg) (AID 2283007). In short, it runs like this: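 Read-out: reporter mRNA induction, detected by fluorescence after RT-PCR and capillary electrophoresis. Transiently transfected human HepG2 liver cells carrying a chimeric NR-Gal4 construct were dosed for 24 h; activity was fitted upward relative to DMSO.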

The target in experiment [13] is Nuclear receptor subfamily 1 group I member 2 (Homo sapiens) (UniProt O75469). In words: ATG_PXR_TRANS: Attagene TRANS-FACTORIAL HepG2 Assay for human Pregnane X Receptor (PXR) (AID 2283008). A digest of the protocol:
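HepG2 transfected (FuGene 6) with GAL4-UAS reporter units + PXR-Gal4 chimera; dosed 24 h. Total RNA → oligo(dT) RT → PCR → 6-FAM primer extension → HpaI cut → CE. Gain-of-signal vs DMSO.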

Experiment [14] has as its target Retinoic acid receptor RXR-alpha (Homo sapiens) (UniProt P19793). In words: ATG_RXRa_TRANS: Attagene TRANS-FACTORIAL HepG2 Assay for human Retinoid X Receptor alpha (RXRa) (AID 2283012). In short, it runs like this:
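Chimeric NR-GAL4 trans-activation in HepG2, 24 h treatment; reporter transcripts quantified by fluorescence on capillary electrophoresis, analysed for upward change from DMSO.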

Experiment [15] concerns the target human Thyroid Receptor alpha (THRa1), THRA (gene 7067) (UniProt P10827). Briefly: ATG_THRa1_TRANS: Attagene TRANS-FACTORIAL HepG2 Assay for human Thyroid Receptor alpha (THRa1) (AID 2283014). In short, it runs like this:
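Transient HepG2 transfection, NR-Gal4 chimera driving GAL4-UAS reporters; 24 h compound exposure; total RNA, oligo(dT) RT, PCR, fluorescent primer extension, capillary electrophoresis. Upward direction vs DMSO control.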

Read-out in experiment [16]: Interleukin-1 alpha (IL1a), IL1A (gene 3552)
In words: BSK_BE3C_IL1a: BioMAP Diversity Plus: BE3C Assay for Interleukin-1 alpha (IL1a) Biomarker Activity (AID 2283016; active = hit-call score of the fitted dose curve at least 0.9, where 1 is the maximum; inactive = score below 0.9). The settings on record: primary human bronchial epithelial cells; actives raise or lower the signal. A digest of the protocol:
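Measured in human lung primary bronchial epithelial cells: IL-1a by ELISA at 24 h after dosing, with bidirectional fitting against DMSO.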

The target of experiment [17] is Retinoic acid receptor alpha (Homo sapiens) (UniProt P10276). Briefly: ATG_RARa_TRANS: Attagene TRANS-FACTORIAL HepG2 Assay for human Retinoic Acid Receptor alpha (RARa) (AID 2283005). A digest of the protocol: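 HepG2 transiently transfected with multiplex GAL4-UAS reporter units including a human RARa–GAL4 chimera; 24 h compound exposure. Reporter mRNA quantified by RT-PCR, 6-FAM labeling and capillary electrophoresis; gain of signal versus DMSO.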
Chain of Retinoic acid receptor alpha (Homo sapiens) (P10276 whole entry, looked up, the tested form may be a part): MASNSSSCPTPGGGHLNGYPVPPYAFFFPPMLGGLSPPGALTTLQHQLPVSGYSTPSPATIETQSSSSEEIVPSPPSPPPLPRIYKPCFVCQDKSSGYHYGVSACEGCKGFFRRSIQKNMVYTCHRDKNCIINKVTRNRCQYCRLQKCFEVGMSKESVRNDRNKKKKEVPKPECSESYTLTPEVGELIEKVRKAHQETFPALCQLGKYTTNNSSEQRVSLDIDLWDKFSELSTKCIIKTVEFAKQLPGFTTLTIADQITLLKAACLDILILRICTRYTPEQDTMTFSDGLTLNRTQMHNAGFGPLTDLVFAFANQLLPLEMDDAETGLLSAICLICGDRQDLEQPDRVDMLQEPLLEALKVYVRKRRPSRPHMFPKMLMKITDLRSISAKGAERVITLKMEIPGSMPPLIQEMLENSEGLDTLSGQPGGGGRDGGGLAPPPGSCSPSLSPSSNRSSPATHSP

In experiment [18] the target is human Retinoic Acid Receptor gamma (RARg), RARG (gene 5916) (UniProt P13631). Briefly: ATG_RARg_TRANS: Attagene TRANS-FACTORIAL HepG2 Assay for human Retinoic Acid Receptor gamma (RARg) (AID 2283009). A digest of the protocol:
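Gain-of-signal relative to DMSO is reported from fluorescent capillary electrophoresis of RT-PCR reporter products. These came from HepG2 cells expressing transfected RARg-GAL4 chimeras with UAS reporters, harvested 24 h after dosing.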

Experiment [19] deals with human RAR-related Orphan Receptor beta (RORb), RORB (gene 6096) (UniProt Q92753). In words: ATG_RORb_TRANS: Attagene TRANS-FACTORIAL HepG2 Assay for human RAR-related Orphan Receptor beta (RORb) (AID 2283010). A digest of the protocol: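 Multiplexed transcription-factor reporter assay: HepG2 cells transiently carrying NR-Gal4/GAL4-UAS constructs, 24 h treatment, mRNA quantified by RT-PCR plus capillary electrophoresis fluorescence; activity scored as induction over DMSO.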
Chain of human RAR-related Orphan Receptor beta (RORb), RORB (gene 6096) (Q92753 whole entry, looked up, the tested form may be a part): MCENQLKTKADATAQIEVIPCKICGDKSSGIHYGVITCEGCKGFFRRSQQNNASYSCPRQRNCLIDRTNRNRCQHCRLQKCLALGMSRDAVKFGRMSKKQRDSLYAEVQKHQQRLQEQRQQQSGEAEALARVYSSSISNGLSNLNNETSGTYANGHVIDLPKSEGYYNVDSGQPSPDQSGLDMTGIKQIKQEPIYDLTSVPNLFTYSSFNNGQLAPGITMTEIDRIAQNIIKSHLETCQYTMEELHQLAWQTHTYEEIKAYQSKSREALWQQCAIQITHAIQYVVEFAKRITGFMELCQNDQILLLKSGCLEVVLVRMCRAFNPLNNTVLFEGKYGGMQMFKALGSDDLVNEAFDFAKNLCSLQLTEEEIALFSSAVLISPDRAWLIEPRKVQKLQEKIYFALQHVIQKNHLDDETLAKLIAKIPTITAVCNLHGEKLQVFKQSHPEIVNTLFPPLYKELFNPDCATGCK

In experiment [20] the target is human RAR-related Orphan Receptor gamma (RORg), RORC (gene 6097) (UniProt P51449). Briefly: ATG_RORg_TRANS: Attagene TRANS-FACTORIAL HepG2 Assay for human RAR-related Orphan Receptor gamma (RORg) (AID 2283011). A digest of the protocol: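 Transient MRTU transfection of HepG2 (TRANS format, exogenous NR-Gal4 chimera). 24 h dosing. Total RNA → oligo(dT) RT → PCR → 6-FAM labelling → HpaI cut → CE. Gain vs DMSO.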
Chain of human RAR-related Orphan Receptor gamma (RORg), RORC (gene 6097) (P51449 whole entry, looked up, the tested form may be a part): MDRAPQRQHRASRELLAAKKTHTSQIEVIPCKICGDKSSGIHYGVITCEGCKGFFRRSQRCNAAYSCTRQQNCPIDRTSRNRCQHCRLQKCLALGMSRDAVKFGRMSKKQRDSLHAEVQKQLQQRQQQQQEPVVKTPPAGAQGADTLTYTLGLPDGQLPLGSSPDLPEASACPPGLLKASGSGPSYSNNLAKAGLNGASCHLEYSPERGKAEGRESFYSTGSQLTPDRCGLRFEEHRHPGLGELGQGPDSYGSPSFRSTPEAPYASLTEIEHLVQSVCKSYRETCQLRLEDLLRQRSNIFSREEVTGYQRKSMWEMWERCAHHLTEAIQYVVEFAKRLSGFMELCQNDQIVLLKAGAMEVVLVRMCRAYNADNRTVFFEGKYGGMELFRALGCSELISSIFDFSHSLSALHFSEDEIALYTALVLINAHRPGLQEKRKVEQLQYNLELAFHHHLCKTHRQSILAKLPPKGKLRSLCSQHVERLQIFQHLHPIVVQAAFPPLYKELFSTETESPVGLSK

Chain of human Thyroid Receptor alpha (THRa1), THRA (gene 7067) (P10827 whole entry, looked up, the tested form may be a part): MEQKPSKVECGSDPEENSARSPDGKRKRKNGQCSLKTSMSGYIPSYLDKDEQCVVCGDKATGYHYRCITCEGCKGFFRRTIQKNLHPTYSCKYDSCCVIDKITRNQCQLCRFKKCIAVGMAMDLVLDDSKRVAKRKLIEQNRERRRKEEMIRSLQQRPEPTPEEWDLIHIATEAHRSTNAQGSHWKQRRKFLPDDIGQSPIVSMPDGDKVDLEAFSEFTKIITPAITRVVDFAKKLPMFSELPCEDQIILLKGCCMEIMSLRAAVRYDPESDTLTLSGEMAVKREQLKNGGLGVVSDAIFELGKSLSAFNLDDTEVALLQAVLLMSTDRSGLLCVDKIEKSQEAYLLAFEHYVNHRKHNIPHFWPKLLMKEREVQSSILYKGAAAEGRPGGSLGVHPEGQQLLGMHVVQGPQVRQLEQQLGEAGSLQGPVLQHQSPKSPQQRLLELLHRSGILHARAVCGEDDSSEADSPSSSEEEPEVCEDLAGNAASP
Chain of human Retinoid X Receptor beta (RXRb), RXRB (gene 6257) (P28702 whole entry, looked up, the tested form may be a part): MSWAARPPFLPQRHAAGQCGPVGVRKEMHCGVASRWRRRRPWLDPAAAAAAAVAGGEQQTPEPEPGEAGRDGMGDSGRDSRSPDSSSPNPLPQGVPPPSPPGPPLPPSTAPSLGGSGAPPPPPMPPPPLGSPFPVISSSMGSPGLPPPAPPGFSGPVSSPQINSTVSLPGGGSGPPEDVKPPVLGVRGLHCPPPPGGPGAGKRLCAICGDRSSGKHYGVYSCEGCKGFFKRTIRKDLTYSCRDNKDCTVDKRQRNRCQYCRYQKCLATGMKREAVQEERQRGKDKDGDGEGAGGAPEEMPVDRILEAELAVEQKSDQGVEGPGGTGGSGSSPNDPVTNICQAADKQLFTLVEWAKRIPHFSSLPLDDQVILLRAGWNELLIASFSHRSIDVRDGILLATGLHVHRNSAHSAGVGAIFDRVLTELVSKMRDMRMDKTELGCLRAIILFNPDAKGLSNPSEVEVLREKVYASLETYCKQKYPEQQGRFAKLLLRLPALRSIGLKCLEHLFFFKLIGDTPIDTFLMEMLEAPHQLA
Chain of human Retinoic Acid Receptor gamma (RARg), RARG (gene 5916) (P13631 whole entry, looked up, the tested form may be a part): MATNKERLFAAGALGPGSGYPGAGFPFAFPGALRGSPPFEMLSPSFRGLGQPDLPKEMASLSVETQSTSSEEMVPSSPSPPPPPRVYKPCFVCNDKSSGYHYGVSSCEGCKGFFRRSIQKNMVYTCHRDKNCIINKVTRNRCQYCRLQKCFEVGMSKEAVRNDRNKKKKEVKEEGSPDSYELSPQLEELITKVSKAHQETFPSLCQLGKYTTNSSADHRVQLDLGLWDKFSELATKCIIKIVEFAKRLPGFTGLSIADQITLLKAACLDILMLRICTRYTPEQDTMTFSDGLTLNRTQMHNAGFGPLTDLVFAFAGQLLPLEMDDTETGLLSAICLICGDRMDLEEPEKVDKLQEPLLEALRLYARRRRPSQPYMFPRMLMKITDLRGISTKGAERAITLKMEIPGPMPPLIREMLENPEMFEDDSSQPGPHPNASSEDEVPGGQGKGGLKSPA
Chain of E-selectin (Homo sapiens) (P16581 whole entry, looked up): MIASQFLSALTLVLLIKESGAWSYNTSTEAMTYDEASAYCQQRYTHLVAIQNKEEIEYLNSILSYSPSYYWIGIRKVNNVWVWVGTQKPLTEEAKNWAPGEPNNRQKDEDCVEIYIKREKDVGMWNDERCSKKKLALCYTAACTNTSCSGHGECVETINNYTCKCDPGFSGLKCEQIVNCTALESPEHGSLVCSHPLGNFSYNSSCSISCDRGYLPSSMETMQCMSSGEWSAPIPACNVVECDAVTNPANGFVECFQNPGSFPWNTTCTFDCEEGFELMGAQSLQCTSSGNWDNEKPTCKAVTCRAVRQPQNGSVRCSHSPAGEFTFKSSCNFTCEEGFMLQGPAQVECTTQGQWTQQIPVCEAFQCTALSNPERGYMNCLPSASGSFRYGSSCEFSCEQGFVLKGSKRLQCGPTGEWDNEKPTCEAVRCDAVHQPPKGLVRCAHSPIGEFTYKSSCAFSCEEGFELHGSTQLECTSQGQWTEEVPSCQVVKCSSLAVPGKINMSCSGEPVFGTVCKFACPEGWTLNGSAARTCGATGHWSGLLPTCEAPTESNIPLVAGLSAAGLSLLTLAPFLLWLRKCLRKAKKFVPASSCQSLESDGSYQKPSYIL
Chain of Retinoic acid receptor RXR-alpha (Homo sapiens) (P19793 whole entry, looked up, the tested form may be a part): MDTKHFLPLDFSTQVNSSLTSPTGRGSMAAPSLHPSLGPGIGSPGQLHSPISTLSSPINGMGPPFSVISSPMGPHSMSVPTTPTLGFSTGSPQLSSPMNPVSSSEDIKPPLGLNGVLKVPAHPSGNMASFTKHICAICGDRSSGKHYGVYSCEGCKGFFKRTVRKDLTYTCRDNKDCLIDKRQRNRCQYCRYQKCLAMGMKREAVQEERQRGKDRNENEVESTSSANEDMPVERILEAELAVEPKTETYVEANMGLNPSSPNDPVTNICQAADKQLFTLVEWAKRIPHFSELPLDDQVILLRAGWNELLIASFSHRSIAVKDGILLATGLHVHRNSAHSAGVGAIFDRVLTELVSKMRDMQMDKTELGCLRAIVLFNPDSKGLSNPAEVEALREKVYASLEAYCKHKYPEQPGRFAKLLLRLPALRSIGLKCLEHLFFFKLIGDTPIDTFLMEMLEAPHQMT
Chain of human Retinoic Acid Receptor beta (RARb), RARB (gene 5915) (P10826 whole entry, looked up, the tested form may be a part): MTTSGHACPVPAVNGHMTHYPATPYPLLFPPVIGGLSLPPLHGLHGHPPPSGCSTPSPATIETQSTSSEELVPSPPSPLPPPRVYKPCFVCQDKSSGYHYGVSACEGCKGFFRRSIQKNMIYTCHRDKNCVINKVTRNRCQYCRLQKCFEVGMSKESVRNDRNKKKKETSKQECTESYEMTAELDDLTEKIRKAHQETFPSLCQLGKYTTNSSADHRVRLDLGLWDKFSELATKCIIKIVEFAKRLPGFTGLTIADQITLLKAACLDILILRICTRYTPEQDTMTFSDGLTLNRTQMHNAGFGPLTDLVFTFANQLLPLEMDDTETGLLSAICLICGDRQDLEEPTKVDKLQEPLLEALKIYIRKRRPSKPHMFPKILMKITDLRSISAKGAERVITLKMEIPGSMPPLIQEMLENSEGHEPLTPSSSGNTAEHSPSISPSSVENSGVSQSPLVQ
Chain of human Peroxisome Proliferator-activated Receptor delta (PPARd), PPARD (gene 5467) (Q03181 whole entry, looked up, the tested form may be a part): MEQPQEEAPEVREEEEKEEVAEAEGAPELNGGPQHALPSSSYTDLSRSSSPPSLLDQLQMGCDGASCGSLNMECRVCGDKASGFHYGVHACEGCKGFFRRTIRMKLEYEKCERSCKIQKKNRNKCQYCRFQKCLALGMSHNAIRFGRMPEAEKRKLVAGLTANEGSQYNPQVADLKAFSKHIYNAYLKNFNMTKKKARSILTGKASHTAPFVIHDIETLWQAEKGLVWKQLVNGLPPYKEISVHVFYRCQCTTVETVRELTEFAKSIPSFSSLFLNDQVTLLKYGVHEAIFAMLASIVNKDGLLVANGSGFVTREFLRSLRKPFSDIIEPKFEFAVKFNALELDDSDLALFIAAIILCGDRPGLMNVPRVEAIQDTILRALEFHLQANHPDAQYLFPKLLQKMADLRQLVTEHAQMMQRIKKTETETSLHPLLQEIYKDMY

As to `Cn1cc[nH]c1=S`, the outcome in experiment [1], in experiment [2], in experiment [3], in experiment [4], in experiment [5] and in experiment [6] was inactive. The outcome in [7], in [8], in experiment [9], in [10] and in experiment [11] was inactive.
In the case of `CCOc1ccc2[nH]cc(C(=O)NCc3ccccc3)c(=O)c2n1`, the molecule was classed as inactive in experiment [1], in experiment [2], in experiment [4], in experiment [12], in experiment [14] and in experiment [5]. For the same molecule, the molecule was classed as inactive in experiment [15], in [16], in [7], in [8], in experiment [9] and in [10]. Besides, the outcome in experiment [11] was inactive. The half-maximal activity concentration (AC50) in [13] was 13 µM (active).
As for `OCCC(F)(F)C(F)(F)C(F)(F)C(F)(F)F`, the molecule was called inactive in experiment [1], in experiment [2], in experiment [3], in [17], in experiment [4] and in experiment [13]. The call in experiment [18], in experiment [19], in [20], in [14], in experiment [15] and in experiment [6] was inactive. The outcome in experiment [7], in experiment [8], in experiment [9], in [10] and in experiment [11] was inactive.
Turning to `OCc1c[nH]c2ccccc12`, the result in experiment [1], in [2], in experiment [17], in [18], in experiment [19] and in experiment [20] was inactive. Further, the molecule was classed as inactive in [14], in experiment [5], in [15], in experiment [7], in experiment [8] and in experiment [10]. Moreover, the outcome in experiment [11] was inactive. The AC50 in experiment [4] is 9.76 µM (active); in experiment [13], 1.89 µM (active) [middle of 5 runs]; in experiment [5] it was 9.59 µM (active); in experiment [6], 24.6 µM (active); in experiment [9], 9.29 µM (active).
Regarding `Cc1ncc([C@@H](CCCCCCc2ccc3c(n2)NCCC3)CC(=O)O)cn1`, the molecule was classed as inactive in experiment [1], in experiment [2], in [13], in experiment [20], in experiment [14] and in [5]. In addition, the result in [15], in experiment [6], in experiment [16], in experiment [7], in experiment [9] and in [11] was inactive. The AC50 in experiment [4] was 2.14 µM (active); in experiment [10], 1.02 µM (active).
As for `CCOC(N)=O`, the call in experiment [1], in experiment [2], in experiment [4], in experiment [19], in experiment [20] and in [14] was inactive. In addition, the result in experiment [6], in [16], in [7], in experiment [9], in experiment [10] and in experiment [11] was inactive.
`CCCOc1ccc(S(=O)(=O)N2CCN(CC)CC2)cc1-c1nc2c(CC)n(Cc3ccccn3)nc2c(=O)[nH]1`: the outcome in experiment [1], in experiment [2], in experiment [4], in experiment [18], in experiment [14] and in experiment [5] was inactive. Also, the outcome in experiment [7], in [8], in [9], in experiment [10] and in [11] was inactive. For the same molecule, the concentration at half-maximal activity (AC50) in experiment [13] is 1.17 µM (active).
Consider `O=C(O)[C@H](O)[C@@H](O)C(=O)O`, for which the outcome in [1], in [2], in [4], in experiment [19], in experiment [20] and in [14] was inactive. In addition, the molecule was called inactive in experiment [5], in experiment [15], in [6], in experiment [16], in [7] and in [9]. Besides, the outcome in experiment [10] and in [11] was inactive.
In the case of `OCC(CO)(CO)CO`, the outcome in experiment [1], in [2], in [4], in [13], in experiment [20] and in experiment [14] was inactive. The molecule was classed as inactive in experiment [5], in experiment [15], in experiment [6], in experiment [7], in [9] and in experiment [10]. Also, the result in experiment [11] was inactive.
